# Hits are enriched below; roughly 2% of the tested compounds scored in any of these assays.
# Mcl1-Noxa inh – Mcl-1/Noxa interaction inhibition; Q07820; TR-FRET Mcl-1/Noxa peptide binding, 2 h; inhibition, % at 21.7 µM; actives 1.5% (n = 220,000);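 active means compounds that cut the protein-peptide binding signal by more than 50% relative to plate controls in a single-dose test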;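 further: His-tagged Mcl-1 with rhodamine Noxa BH3 peptide and terbium anti-His antibody; 0% = Mcl-1 plus Noxa peptide wells and 100% = peptide-only wells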
# Target sequence (Q07820 whole entry, looked up): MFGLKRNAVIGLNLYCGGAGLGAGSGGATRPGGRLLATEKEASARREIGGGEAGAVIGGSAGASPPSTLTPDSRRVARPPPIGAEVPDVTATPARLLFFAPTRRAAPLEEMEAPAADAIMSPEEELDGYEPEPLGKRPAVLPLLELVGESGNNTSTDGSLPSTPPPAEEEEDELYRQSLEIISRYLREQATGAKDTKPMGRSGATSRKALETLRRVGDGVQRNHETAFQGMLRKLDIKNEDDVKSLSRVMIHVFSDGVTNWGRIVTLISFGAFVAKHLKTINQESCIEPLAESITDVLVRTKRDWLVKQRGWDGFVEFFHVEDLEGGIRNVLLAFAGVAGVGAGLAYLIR
# Mcl1 Bid PPI – Mcl-1/Bid interaction inhibition | Q07820 | TR-FRET Mcl-1/Bid-Dy647 peptide binding, 1536-well | inhibition, % at 21.7 µM | actives 0.97% (n = 220,000);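 active means compounds that cut the binding signal by more than half at the single screening dose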;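 further: His-tagged Mcl-1 with europium anti-His antibody binding Bid BH3 peptide; 0% = Mcl-1 plus peptide wells and 100% = peptide-only wells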
# MCL1 BIM primary – inhibitors of human MCL1 binding to BIM-BH3 peptide. Q07820. GST-MCL1 / FITC-Bim-BH3 fluorescence polarization. inhibition, % at 10.9 µM. actives 0.68% (n = 320,000). AID 2057;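 active means inhibition above the mean inhibition of all tested compounds plus 3 SD, set per campaign, cut at about 40% in these data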;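 further: 0% = DMSO wells and 100% = unlabeled Bim-BH3 peptide control; higher means more loss of mP so more displacement of Bim peptide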
# Mcl-1 Bim block – human Bim-Mcl-1 interaction inhibition | Q07820 | Bead-based flow cytometry, Bim peptide-Mcl-1 binding | inhibition, % at 10 µM | actives 0.1% (n = 190,000) | AID 1009; in the data active means inhibition above about 40%;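 further: 0% = no compound tracer wells and 100% = peptide blocker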
# Active calls of the source: *; . = not tested or not shown; ! = not confirmed by another sample.
SMILES,Mcl1-Noxa inh,Mcl1 Bid PPI,MCL1 BIM primary,Mcl-1 Bim block
COCCn1c(SCC(=O)NC(=O)NC(C)C)nc2ccccc21,3,-7,-7,-5
COc1ccc(-c2ncc3ccccn23)cc1OC,22,51*,1,0
COc1cc2c(=O)n(Cc3ccccc3)c(=O)n(CC(=O)NCc3ccco3)c2cc1OC,-57,52*,.,0
NNC(=O)c1c[nH]c2ccc(OCc3ccccc3)cc12,.,.,1,.
CCOC(=O)c1sc(Nc2nc3cc4c(cc3s2)OCO4)cc1C,65*,29,0,.
COc1ccc(N(CCCN2C(=O)c3cccc4cccc(c34)C2=O)C(=O)c2ccncc2)cc1,1,-18,2,-3
COc1ccc(N(C(C)=O)C2C=CS(=O)(=O)C2)c(OC)c1 (stereo unspecified),-22,-19,6,2
Cc1ccc(C(=O)NNc2c3ccccc3nc3ccccc23)cc1,81*,12,17,.
CN(CCc1ccccn1)C(=O)CCC1CCCN(C(=O)NC2CCCCC2)C1 (stereo unspecified),-1,-32,-6,57*
CCN(CC)C(=O)C1CCCN(c2ccc([N+](=O)[O-])cc2/C=N/NC(=O)c2cccc([N+](=O)[O-])c2)C1 (stereo unspecified),33,63*,7,0
CCN(CC)CCOc1cc2c(nn1)Oc1ccccc1N2C,37,54*,11,4
COc1ccc(CCNc2ncnc3cc(OC)c(OC)cc23)cc1OC,10,-21,.,0
CCN(CC)CCNC(=O)c1ccc(CS(=O)(=O)c2ccc(Br)cc2)o1,9,58*,0,-2
CCOc1ccccc1NC(=O)/C=C/c1ccccc1[N+](=O)[O-],24,-28,5,0
COc1ccccc1NC(=O)Cn1c(CCC(=O)O)ccc1-c1ccccc1,6,-33,-4,-3
CC(Nc1cc(C)cc(C)c1)=[N+](C)CCNS(=O)(=O)c1ccc(Cl)cc1,.,.,-19,.
COc1ccc(-n2cc(-c3ccccc3)[nH]c2=S)cc1,11,-102,-5,-16
O=C1C=CC(=O)C(C2=C3C(=O)N(CCc4ccccc4)CC(=O)N3CCC2)=C1,84*,-49,20,-7
N#C/C(=C\c1cc(Cl)c(OCc2ccc(Cl)cc2)c(Cl)c1)C(N)=O,21,-22,4,.
COC(=O)c1cc(-c2ccc(C)o2)nc2ccccc12,78*,2,24,0
Cc1ccc(-n2c(=O)c3cc4c(=O)n(-c5ccc(C)c(C)c5)c(=O)c4c(C(=O)c4ccc(C(=O)O)cc4)c3c2=O)cc1C,95*,102*,5,.
CCn1nnnc1SCC(=O)N(C)C1CCS(=O)(=O)C1 (stereo unspecified),.,.,-1,.
N=c1cc(C2(O)CCCCC2)n2c(nc3ccccc32)s1,0,98*,2,2
CCOC(=O)c1c2c3c(cccc3[nH]c1=O)C(=O)c1ccccc1-2,8,-10,47*,18
O=C(c1ccc(NC2=NC3CS(=O)(=O)CC3S2)cc1)N(CCO)Cc1ccccc1 (stereo unspecified),.,.,9,.
SMILES,Mcl1-Noxa inh,Mcl1 Bid PPI,MCL1 BIM primary,Mcl-1 Bim block
O=C(Nc1ccc(N2CCCCC2)cc1)c1ccc([N+](=O)[O-])o1,.,.,26,.
Cc1[nH]c2ccccc2c1C(Nc1nccs1)c1ccncc1 (stereo unspecified),4,-71,12,-4
FC(F)(F)c1ccncc1-c1nnnn1-c1ccc(Cl)cc1,-9,69*,8,.
O=C(CSc1nnc(-c2ccco2)o1)c1ccc[nH]1,56*,-25,8,-23
O=C(NCCN1C(=O)S/C(=C\c2cccc(Cl)c2Cl)C1=O)C1=COCCO1,.,.,-4,.
Cc1nc(NC(=O)c2ccc(Cl)cc2)sc1-c1csc(Nc2cccc(F)c2)n1,51*,9,-18,0
CCOC(=O)C1CSc2[nH]c(=O)sc2C1c1ccccc1 (stereo unspecified),6,-9,6,0
CNC(=O)N(O)C1N(/N=C/c2c(F)cccc2Cl)C(=S)SC1(C)C (stereo unspecified),.,.,5,.
COc1cccc(-c2nn(C)c3sc(C(=O)NCc4ccc(C)o4)cc23)c1,60*,-8,3,2
Cc1cc(NC(=O)CSCC(=O)Nc2nc3ccccc3s2)no1,.,.,15,.
Cc1cc(C)n(CCC(=O)N2CCCC(N3CCN(c4cccc(Cl)c4)CC3)C2)n1 (stereo unspecified),.,.,11,.
CCOC(=O)CC(=O)CSc1nc2ccc(OC)cc2cc1C,12,-15,47*,0
CN(C)c1ncc(/C=C2/C(=O)NC(=S)N(C3CCCCC3)C2=O)cn1,61*,9,.,0
CCOc1ccccc1N(CC(=O)NCCSc1ccccc1)S(C)(=O)=O,7,-9,0,1
CCCOC(=S)Nc1ccccc1,7,-26,13,1
Cc1ccc(NC(=O)/C(C#N)=C/c2ccc(C)s2)c(C)c1,12,-7,41*,-2
CCCC(=O)Nc1ccc2nc(SCC(=O)N3CCCC3)sc2c1,9,-21,7,0
O=C1c2ccccc2C(Nc2ccc(F)c(Cl)c2)N1Cc1ccco1 (stereo unspecified),6,14,10,-1
O=c1c2ccccc2sc2nc(C3CCCCC3)n(Cc3ccco3)c(=O)c12,-30,67*,.,4
CC(=O)Cc1nsc(NC(=O)c2ccc(-c3cc(Cl)ccc3Cl)o2)n1,18,3,7,-3
N#C/C(=C\c1ccc([N+](=O)[O-])o1)C(=O)Nc1ccc(F)cc1,65*,-51,28,1
COCCN(C(=O)CSc1nc2ccccc2o1)c1c(N)n(Cc2ccccc2)c(=O)[nH]c1=O,.,.,1,.
Cc1ccc(S(=O)(=O)N2CCC(C(=O)NC3CC(C)(C)NC(C)(C)C3)CC2)cc1,.,.,-2,.
O=C(NCCc1ccccc1)C1CCN(S(=O)(=O)c2cccc3nonc23)CC1,-4,-3,-2,-2
CCOC(=O)Nc1ccc2c(c1)N(C(=O)OCCN(C)C)c1ccccc1CC2,26,76*!,1,0
SMILES,Mcl1-Noxa inh,Mcl1 Bid PPI,MCL1 BIM primary,Mcl-1 Bim block
O=C(O)COc1ccccc1O,52*,-19,7,-2
Cc1cc(C(=O)NCC(=O)OC(C)C(=O)N2CCOCC2)ccc1[N+](=O)[O-] (stereo unspecified),.,.,-9,.
COC(=O)c1ccc(/C=N/NC(=O)c2ccccc2Cl)cc1,16,0,9,-1
Cc1cc2c(C)c(C)c(=O)[nH]c2cc1N,55*,-20,5,-4
Cc1c(C(=O)OCC(C)C)[nH]c2c1C(=O)CC(c1ccco1)C2 (stereo unspecified),2,-14,1,-1
O=c1/c(=C/c2ccc(O)c([N+](=O)[O-])c2)sc2nc3ccccc3n12,80*,28,.,-2
O=C(CSc1ccccc1)Nc1ccccc1C(=O)O,39,56*,0,2
